# According to PubChem BioAssay:
# Where “and” joins values, the source holds several entries; their conditions need not be identical. Identical values can stand only once. Calls of active or inactive are those of the source.
# Assays:
# [1] = test system: PRMT1 (protein arginine N-methyltransferase 1); experiment: small molecules binding arginine methyltransferase PRMT1 – biochemical, small-molecule microarray, 635 nm fluorescence, primary screen (AID 1088); settings: higher = more signal;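 also: binding of Prmt1 protein to compounds spotted on small-molecule microarray slides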
# [2] = growth effects on S. cerevisiae YJM789 – YJM789 clinical isolate, OD600, 24 h, basal, primary screen (AID 1089); settings: higher = more signal, called active from +8 up or from −8 down;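 also: growth of clinical yeast isolate S. cerevisiae YJM 789 seeded 1000 cells per well; test concentration not given here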
# [3] = S. pombe growth modifiers, basal conditions – strain 972, OD600, 24 h, no modulator, primary screen (AID 1090);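 also: basal condition with compound alone and no growth modifier present; test concentration not given here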; settings: S. pombe 972 growth, higher = more signal, called active from +8 up or from −8 down
# [4] = budding yeast growth modifiers under rapamycin – strain BY4716, OD600, 96 h, primary screen (AID 1091); also: test concentration not given here; settings: S. cerevisiae BY4716 + rapamycin, higher = more signal, called active from +8 up or from −8 down
# [5] = target: Torsin-1A-interacting protein 2 (Homo sapiens) (UniProt Q8NFQ8); experiment: small molecules binding lysate-expressed LULL1 – cell lysate, human LULL1 lysate, 635/667 nm fluorescence, primary screen (AID 1092); settings: small-molecule microarray, hLULL1 lysate binding, 635 nm fluorescence; higher = more signal;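 also: probe is lysate of COS7 cells overexpressing human LULL1; score merges per-feature 667 nm fluorescence with signal-to-noise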
# Sequence of Torsin-1A-interacting protein 2 (Homo sapiens) (Q8NFQ8 whole entry, looked up): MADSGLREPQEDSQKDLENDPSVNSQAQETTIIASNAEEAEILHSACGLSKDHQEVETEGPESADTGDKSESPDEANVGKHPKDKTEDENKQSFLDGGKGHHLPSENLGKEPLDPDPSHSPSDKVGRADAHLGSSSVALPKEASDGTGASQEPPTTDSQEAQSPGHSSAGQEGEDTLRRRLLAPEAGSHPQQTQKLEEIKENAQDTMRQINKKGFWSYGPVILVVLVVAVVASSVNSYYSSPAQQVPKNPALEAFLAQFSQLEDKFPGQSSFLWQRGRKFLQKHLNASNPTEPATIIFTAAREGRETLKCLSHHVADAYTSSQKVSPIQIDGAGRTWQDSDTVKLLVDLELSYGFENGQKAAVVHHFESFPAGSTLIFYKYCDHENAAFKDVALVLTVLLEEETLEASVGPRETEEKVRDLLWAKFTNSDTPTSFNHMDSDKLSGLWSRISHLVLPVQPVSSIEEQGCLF
# [6] = optical density change of DRC41 E. coli – strain DRC41, OD650, 24 h, E. coli filamentation project, primary screen (AID 1093);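 also: MC1000 strain lacking acrAB efflux and sulA so SOS filamentation is blocked; test concentration not given here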; settings: E. coli DRC41 growth, higher = more signal, called active from +8 up or from −8 down
# [7] = probe aLefty2 binding to arrayed compounds – biochemical, biotinylated probe, 635/667 nm fluorescence, primary screen (AID 1094); settings: small-molecule microarray, higher = more signal;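 also: score merges spot fluorescence near 667 nm with spot signal-to-noise ratio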
# [8] = test system: Noggin (protein binding on small-molecule microarray); experiment: small molecules binding Noggin protein – biochemical, 635/667 nm fluorescence, primary screen (AID 1095); settings: 635 nm fluorescence, higher = more signal;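 also: score merges 667 nm feature fluorescence with signal to noise over triplicate slides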
# [9] = target: Neurogenic locus notch homolog protein 3 (Homo sapiens) (UniProt Q9UM47); experiment: small molecules binding NOTCH3 protein – biochemical, 635/667 nm fluorescence, primary screen (AID 1096); settings: small-molecule microarray, 635 nm fluorescence, higher = more signal
# Sequence of Neurogenic locus notch homolog protein 3 (Homo sapiens) (Q9UM47 whole entry, looked up): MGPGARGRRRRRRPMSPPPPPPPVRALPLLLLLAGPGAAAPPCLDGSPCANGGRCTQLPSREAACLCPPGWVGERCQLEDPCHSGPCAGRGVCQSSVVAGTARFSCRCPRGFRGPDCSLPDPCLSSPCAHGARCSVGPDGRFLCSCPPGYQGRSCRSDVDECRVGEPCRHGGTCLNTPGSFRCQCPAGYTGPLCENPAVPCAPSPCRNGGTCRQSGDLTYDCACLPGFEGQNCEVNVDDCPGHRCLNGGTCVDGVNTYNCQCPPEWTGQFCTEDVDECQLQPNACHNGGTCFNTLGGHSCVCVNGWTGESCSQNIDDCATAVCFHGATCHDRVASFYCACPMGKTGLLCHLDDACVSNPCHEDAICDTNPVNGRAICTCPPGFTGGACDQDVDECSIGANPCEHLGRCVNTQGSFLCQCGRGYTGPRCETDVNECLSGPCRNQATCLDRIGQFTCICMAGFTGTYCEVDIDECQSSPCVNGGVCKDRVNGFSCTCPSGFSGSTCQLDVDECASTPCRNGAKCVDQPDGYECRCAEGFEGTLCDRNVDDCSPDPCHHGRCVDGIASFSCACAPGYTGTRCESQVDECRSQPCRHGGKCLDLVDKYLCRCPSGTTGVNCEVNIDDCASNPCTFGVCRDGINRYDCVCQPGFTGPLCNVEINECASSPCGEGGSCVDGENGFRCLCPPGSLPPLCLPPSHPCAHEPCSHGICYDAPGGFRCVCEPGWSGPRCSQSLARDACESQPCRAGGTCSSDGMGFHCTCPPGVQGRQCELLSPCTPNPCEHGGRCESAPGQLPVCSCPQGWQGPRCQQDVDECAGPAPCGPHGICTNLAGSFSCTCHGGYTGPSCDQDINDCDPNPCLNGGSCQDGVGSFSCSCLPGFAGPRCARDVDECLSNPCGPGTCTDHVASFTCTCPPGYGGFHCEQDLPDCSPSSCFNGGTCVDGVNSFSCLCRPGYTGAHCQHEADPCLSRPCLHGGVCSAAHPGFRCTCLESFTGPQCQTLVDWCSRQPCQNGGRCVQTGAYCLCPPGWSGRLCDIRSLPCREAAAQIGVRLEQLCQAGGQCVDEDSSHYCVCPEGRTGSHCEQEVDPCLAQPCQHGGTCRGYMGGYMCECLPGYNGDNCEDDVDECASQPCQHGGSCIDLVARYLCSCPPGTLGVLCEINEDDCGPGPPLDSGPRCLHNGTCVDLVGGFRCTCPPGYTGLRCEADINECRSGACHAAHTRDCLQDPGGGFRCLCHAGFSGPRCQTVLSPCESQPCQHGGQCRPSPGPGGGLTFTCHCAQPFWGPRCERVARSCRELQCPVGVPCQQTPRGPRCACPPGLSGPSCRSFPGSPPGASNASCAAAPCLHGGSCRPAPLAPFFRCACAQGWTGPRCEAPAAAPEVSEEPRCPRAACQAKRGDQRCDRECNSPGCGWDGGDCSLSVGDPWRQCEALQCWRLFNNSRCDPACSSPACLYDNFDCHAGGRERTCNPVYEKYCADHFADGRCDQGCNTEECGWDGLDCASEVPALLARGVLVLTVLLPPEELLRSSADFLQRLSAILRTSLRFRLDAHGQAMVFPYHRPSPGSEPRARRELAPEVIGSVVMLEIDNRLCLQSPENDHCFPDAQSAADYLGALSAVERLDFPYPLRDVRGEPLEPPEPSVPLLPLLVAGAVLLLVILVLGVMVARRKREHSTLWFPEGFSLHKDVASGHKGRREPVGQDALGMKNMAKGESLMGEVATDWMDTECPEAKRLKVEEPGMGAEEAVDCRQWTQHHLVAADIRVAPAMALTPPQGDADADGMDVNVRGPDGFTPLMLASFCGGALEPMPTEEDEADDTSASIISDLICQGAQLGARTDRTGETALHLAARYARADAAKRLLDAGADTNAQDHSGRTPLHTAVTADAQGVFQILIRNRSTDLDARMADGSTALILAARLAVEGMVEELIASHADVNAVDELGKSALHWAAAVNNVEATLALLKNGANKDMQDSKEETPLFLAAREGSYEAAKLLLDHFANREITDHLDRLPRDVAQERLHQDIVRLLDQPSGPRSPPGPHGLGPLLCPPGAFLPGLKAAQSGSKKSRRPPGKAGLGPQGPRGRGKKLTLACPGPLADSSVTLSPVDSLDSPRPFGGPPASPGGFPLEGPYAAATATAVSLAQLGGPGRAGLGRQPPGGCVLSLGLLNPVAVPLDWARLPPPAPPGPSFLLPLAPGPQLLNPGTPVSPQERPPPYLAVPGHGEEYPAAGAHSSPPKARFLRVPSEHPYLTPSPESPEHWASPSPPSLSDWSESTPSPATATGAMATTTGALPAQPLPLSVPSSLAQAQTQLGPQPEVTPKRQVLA
# [10] = probe aEGFR binding to arrayed compounds – biochemical, biotinylated probe, 635/667 nm fluorescence, primary screen (AID 1097); settings: small-molecule microarray, higher = more signal;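 also: probe is a biotinylated anti-EGFR antibody binding compounds printed on slides; score combines fluorescence near 667 nm and signal to noise of each spot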
# [11] = test system: Plasmodium falciparum Sir2 (PF13_0152, Sir2A); experiment: Plasmodium falciparum Sir2A binding compounds – biochemical, small-molecule microarray, 635 nm fluorescence, primary screen (AID 1098); settings: fluorescence 635 nm, higher = more signal;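 also: score merges spot fluorescence intensity with its signal-to-noise ratio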
# [12] = probe aDKK1 binding to arrayed compounds – biochemical, biotinylated probe, 635/667 nm fluorescence, primary screen (AID 1099); settings: small-molecule microarray, higher = more signal;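 also: score merges 667nm spot fluorescence with signal to noise across triplicate slides; reference of the scale not given here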
# [13] = probe aCHRDL2 binding to arrayed compounds – biochemical, biotinylated probe, 635/667 nm fluorescence, primary screen (AID 1100); settings: small-molecule microarray, higher = more signal
# [14] = change in splice reporter luminescence, either direction, cell-based, HEK293, spliceosome inhibition project, primary screen (AID 1101); settings: HEK293 splicing luciferase reporter, 24 h, higher = more signal, called active from +8 up or from −8 down;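 also: HEK293 cells carrying a splicing-competent luciferase reporter gene; test concentration not given here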
# [15] = target: Fibroblast growth factor 10 (Homo sapiens) (UniProt O15520); experiment: compounds binding fibroblast growth factor 10 – biochemical, small-molecule microarray, 635 nm fluorescence, primary screen (AID 1102); settings: FGF10 binding, fluorescence 635 nm, higher = more signal
# Sequence of Fibroblast growth factor 10 (Homo sapiens) (O15520 whole entry, looked up): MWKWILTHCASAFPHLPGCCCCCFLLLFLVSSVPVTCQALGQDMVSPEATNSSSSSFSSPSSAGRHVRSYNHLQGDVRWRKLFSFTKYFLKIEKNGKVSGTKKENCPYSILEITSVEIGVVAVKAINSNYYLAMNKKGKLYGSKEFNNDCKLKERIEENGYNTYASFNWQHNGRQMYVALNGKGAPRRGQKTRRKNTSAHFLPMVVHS
# [16] = test system: glycogen synthase kinase-3 (GSK3A per assay name; protocol says GSK3B); experiment: compounds binding glycogen synthase kinase-3 – biochemical, small-molecule microarray, 635 nm fluorescence, GSK3A, primary screen (AID 1103); settings: fluorescence 635 nm, higher = more signal; also: the record names both GSK3A and GSK3B
# [17] = target: Epidermal growth factor receptor (Homo sapiens) (UniProt P00533); experiment: compounds binding epidermal growth factor receptor – biochemical, small-molecule microarray, 635 nm fluorescence, primary screen (AID 1104); settings: EGFR binding, higher = more signal;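 also: score merges 667 nm emission intensity with spot signal to noise over triplicate slides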
# Sequence of Epidermal growth factor receptor (Homo sapiens) (P00533 whole entry, looked up): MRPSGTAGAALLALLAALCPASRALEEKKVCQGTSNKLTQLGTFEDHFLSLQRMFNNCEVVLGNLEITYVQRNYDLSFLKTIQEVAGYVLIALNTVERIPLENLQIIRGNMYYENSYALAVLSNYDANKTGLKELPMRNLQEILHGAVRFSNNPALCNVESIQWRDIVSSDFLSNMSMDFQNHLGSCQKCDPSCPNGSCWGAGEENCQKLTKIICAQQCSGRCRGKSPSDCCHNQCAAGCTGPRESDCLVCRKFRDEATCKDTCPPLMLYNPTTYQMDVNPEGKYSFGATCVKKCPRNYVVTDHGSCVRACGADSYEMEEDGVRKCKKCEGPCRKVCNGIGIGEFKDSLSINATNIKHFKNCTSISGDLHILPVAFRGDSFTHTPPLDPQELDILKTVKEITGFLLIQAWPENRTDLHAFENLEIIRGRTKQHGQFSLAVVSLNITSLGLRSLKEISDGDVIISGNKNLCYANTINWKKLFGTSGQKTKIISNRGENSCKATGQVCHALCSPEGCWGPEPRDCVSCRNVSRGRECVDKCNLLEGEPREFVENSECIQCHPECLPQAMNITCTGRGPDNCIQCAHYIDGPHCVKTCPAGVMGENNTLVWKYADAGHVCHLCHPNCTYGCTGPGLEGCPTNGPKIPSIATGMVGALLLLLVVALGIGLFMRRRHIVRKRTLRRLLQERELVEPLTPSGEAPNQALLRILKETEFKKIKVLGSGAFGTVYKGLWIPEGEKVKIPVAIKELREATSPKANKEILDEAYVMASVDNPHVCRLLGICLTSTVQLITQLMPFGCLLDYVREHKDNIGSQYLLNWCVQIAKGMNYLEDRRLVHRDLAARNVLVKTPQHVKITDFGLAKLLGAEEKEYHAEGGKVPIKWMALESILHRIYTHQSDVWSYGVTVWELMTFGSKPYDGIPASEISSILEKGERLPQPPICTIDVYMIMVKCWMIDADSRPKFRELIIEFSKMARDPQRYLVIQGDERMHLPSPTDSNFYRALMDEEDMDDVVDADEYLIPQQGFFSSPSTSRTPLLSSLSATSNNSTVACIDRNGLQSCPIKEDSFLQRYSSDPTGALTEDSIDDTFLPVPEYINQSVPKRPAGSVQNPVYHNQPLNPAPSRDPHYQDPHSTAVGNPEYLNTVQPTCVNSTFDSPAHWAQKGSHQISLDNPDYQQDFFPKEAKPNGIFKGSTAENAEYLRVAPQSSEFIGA
# [18] = target: Follistatin-related protein 3 (Homo sapiens) (UniProt O95633); experiment: compounds binding follistatin-related protein 3 – biochemical, small-molecule microarray, 635 nm fluorescence, primary screen (AID 1105); settings: FSTL3 binding, higher = more signal;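 also: score merges emission near 667 nm and signal to noise per printed spot across three slides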
# Sequence of Follistatin-related protein 3 (Homo sapiens) (O95633 whole entry, looked up): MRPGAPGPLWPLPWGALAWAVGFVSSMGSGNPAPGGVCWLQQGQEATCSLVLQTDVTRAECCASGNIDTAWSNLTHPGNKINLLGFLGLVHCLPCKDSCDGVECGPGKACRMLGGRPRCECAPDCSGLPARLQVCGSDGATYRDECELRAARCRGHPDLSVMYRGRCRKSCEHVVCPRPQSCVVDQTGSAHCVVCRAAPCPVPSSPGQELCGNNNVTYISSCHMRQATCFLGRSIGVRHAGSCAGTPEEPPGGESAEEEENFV
# [19] = target: Dickkopf-related protein 1 (Homo sapiens) (UniProt O94907); experiment: small molecules binding DKK1 protein – biochemical, small-molecule microarray, 635 nm fluorescence scan, primary screen (AID 1106); settings: higher = more signal;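 also: score merges emission near 667 nm with signal to noise over three replicate slides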
# Sequence of Dickkopf-related protein 1 (Homo sapiens) (O94907 whole entry, looked up): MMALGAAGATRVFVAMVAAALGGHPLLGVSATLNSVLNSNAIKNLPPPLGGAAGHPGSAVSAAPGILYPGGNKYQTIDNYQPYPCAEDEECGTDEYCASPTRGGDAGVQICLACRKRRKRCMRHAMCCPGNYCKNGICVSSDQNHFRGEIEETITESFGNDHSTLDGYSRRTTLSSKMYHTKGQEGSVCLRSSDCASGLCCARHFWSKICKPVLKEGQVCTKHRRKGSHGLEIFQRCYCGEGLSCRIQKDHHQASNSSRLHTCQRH
# [20] = test system: Inhibin beta A chain (activin A); experiment: small molecules binding activin A – biochemical, small-molecule microarray, 635 nm fluorescence scan, primary screen (AID 1107); settings: INHBA, higher = more signal;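 also: mouse activin A protein probed at 4.33 µg/mL on printed slides; score merges bound-protein fluorescence near 667 nm with spot signal-to-noise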
SMILES,composite z-score [1],z-score [2],z-score [3],z-score [4],composite z-score [5],z-score [6],composite z-score [7],composite z-score [8],composite z-score [9],composite z-score [10],composite z-score [11],composite z-score [12],composite z-score [13],z-score [14],composite z-score [15],composite z-score [16],composite z-score [17],composite z-score [18],composite z-score [19],composite z-score [20]
CCOC(=O)[C@H](Cc1ccccc1)NC(=O)CCC1CC(OC(=O)NCc2cccc3ccccc23)CC2(CCCC(COC(=O)NCCCN3CCCC3=O)O2)O1 (stereo not given in full),1.21,-1.18 (inactive),0.134 (inactive),-0.896 (inactive),2.01,-0.288 (inactive),-0.148,0.692,1.01,-0.0578,0.513,-0.104,-0.517,-1.09 (inactive),0.447,0.901,0.405,0.804,0.866,-0.0698
CCOC(=O)[C@H](CC(C)C)NC(=O)CCC1CC(OC(=O)NCc2cccc3ccccc23)CC2(CCCC(COC(=O)NCc3ccccc3)O2)O1 (stereo not given in full),-0.0282,-1.11 (inactive),-0.0838 (inactive),-0.395 (inactive),-0.393,-0.548 (inactive),-0.221,0.306,0.156,-0.182,0.929,-0.299,-0.103,-2.18 (inactive),-0.242,-0.97,-0.152,-0.499,-0.311,0.493
C=CCN(C(=O)C1N(c2c(Cl)cccc2CO)C(=O)C2C(C(=O)O)C3C=CC21O3)c1ccc(OC)cc1 (stereo not given),-0.406 and -0.949,0.188 (inactive) and -1.76 (inactive),0.0331 (inactive) and -1.23 (inactive),-0.362 (inactive) and -0.691 (inactive),-0.51 and -1.41,1.82 (inactive) and 2.06 (inactive),-0.652 and -0.252,-1.05 and -1.85,-0.306 and -0.737,-0.327 and -0.236,1.51 and -0.251,-0.0248 and -0.257,0.804 and 0.73,-1.1 (inactive) and -0.88 (inactive),-1.56 and -2.01,-1.29 and -0.754,-1.86 and -2.26,-1.4 and -2.14,-1.99 and -2.35,-1.12 and -3.24
CC(C)=CCCC(C)=CCON=C1C[C@@H](O)[C@@H](O)[C@@H]2[C@@H]3C(=O)N([C@@H](C)c4ccccc4)C(=O)[C@@H]3CC[C@H]12,1.13,-1.23 (inactive),-0.846 (inactive),-0.989 (inactive),2.28,-1.39 (inactive),-0.0991,0.454,0.492,-0.162,0.948,-0.238,-0.213,-1.19 (inactive),0.739,0.692,0.525,0.718,0.645,1.15
C=CCN(CCCC)C(=O)C1N(CCCCCCO)C(=O)C2C(C(=O)O)C3C=CC21O3 (stereo not given),-0.448 and -0.52,0.0812 (inactive) and -0.104 (inactive),0.496 (inactive) and -0.0666 (inactive),-0.282 (inactive) and -0.642 (inactive),-0.179 and 2.36,-0.909 (inactive) and -0.855 (inactive),0.0397 and -0.0936,-3.5 and -2.6,-1.8 and -1.2,-0.485 and -0.356,1.64 and 0.937,-0.288 and -0.0191,1.02 and 0.849,0.671 (inactive) and -0.0103 (inactive),-1.87 and -1.39,-1.1,-1.93 and -1.35,-2.74 and -2.04,-2.67 and -3.18,-2.85 and -2.5
C=CCN(C(=O)C(c1cccs1)N(C(=O)/C=C\C(=O)O)c1ccc(CCO)cc1)c1ccc(OC)cc1 (stereo not given),-1.26 and -1.84,-0.755 (inactive) and 0.13 (inactive),-0.548 (inactive) and -0.894 (inactive),-0.929 (inactive) and -0.544 (inactive),-0.879 and -1.32,1.92 (inactive) and 0.715 (inactive),-0.0446 and -0.0463,-1.86 and -2.24,-0.314 and -1.78,-0.231 and -0.348,-0.087 and -1.23,-0.26 and 0.0389,0.822 and 1.13,0.0213 (inactive) and 0.54 (inactive),-1.94 and -2.06,-1.57 and -1.13,-1.46 and -2.92,-1.38 and -2.79,-2.88 and -3.33,-1.56 and -1.86
C[C@@H]1CC[C@H]2C(=O)NC[C@@H](O)CN2[C@H]1c1ccc(Br)cc1,-0.0838 and -0.473,-0.77 (inactive) and 0.443 (inactive),-0.0565 (inactive) and -0.0682 (inactive),-0.451 (inactive) and 0.389 (inactive),0.759 and -0.129,0.0565 (inactive) and 0.377 (inactive),-0.136 and -0.253,0.561 and -0.0536,-0.0857 and -0.344,-0.171 and -0.0356,0.102 and 0.107,-0.214 and -0.138,-0.0441 and -0.0598,0.338 (inactive) and 0.0732 (inactive),-0.0319 and -0.141,-0.645 and -0.288,-0.251 and -0.159,-0.348 and -0.394,-0.219 and -0.179,0.747 and 0.211
CCCCCN1CC=CC23O[C@@H]4C=CCCOC(=O)C4[C@H]2C(=O)N(C(C)CO)[C@@H]3C1=O (stereo not given in full),0.432 and 0.967,-0.772 (inactive) and 0.61 (inactive),-0.328 (inactive) and 0.278 (inactive),-1.48 (inactive) and 0.779 (inactive),1.01 and 2.94,1.78 (inactive) and 1.58 (inactive),-0.401 and 0.157,0.157 and 0.362,0.311 and 0.388,-0.386 and -0.253,1.83 and 0.878,-1.21 and 0.263,-0.532 and 0.779,0.691 (inactive) and 0.361 (inactive),0.0253 and -0.6,0.375 and -0.449,-0.655 and -0.706,0.164 and -0.32,-0.057 and -0.695,-0.131 and 0.537
